In PubChem BioAssay AID651747 (Johns Hopkins Ion Channel Center, 2012):
Out of some 2,400 compounds screened, about 950 (40%) were called active.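 Rule for the calls: active = thallium flux ratio, averaged over three wells, more than 5 SD below the buffer control mean; inactive = the rest.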 A selection follows.

Test: nonspecific thallium influx blockers, KCNK3-free cells – cell-based, non-induced KCNK3 line, FluxOR thallium, triplicate, counter-screen for KCNK3 inhibitor project, primary screen (AID 651747);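 note: host cells are CHO cells without KCNK3 induction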;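 for thallium flux ratio (lower = more inhibition): ratio is peak minus trough fluorescence over baseline then normalized to buffer controls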
Details: non-induced KCNK3 parental cells, at 10 µM; outcome: FluxOR thallium flux; thallium flux ratio (lower = more inhibition): stronger effect = lower value

Compound	thallium flux ratio (lower = more inhibition)
COCCNc1cc(-c2ccccc2)nc2cc(-c3cccc(F)c3)nn12	0.13 (active)
Cc1ccc(NC(=O)COC(=O)CNC(=O)c2ccc(Cl)cc2Cl)cc1S(=O)(=O)N1CCOCC1	inactive
COc1ccc2c(c1)C(c1cccs1)=NNC(c1cccnc1)=N2	inactive
O=C(Oc1ccc(Br)cc1C(=S)N1CCOCC1)c1cccc([N+](=O)[O-])c1	inactive
N/C(Cc1ccc([N+](=O)[O-])cc1)=N\OC(=O)COc1ccc2ccccc2c1	inactive
N#Cc1ccc(S(=O)(=O)NCC(=O)OCC(=O)NCCc2ccccc2)cc1	inactive
FC(F)(F)c1cc(-c2ccco2)nc(NCc2ccc(Cl)cc2)n1	0.148 (active)
FC(F)(F)c1cccc(NC(=S)Nc2cccc(Cl)c2)c1	0.128 (active)
Cc1nc(N2CCN(c3ccccn3)CC2)c2c(C)c(C(=O)Nc3ccc(F)cc3)sc2n1	inactive
O=C(Nc1cccc(S(=O)(=O)Nc2ccc(Cl)cc2)c1)c1ccc2c(c1)OCCO2	0.136 (active)
COc1cccc(COc2ccc(N(C)S(=O)(=O)c3ccccc3)cc2)c1	0.109 (active)
COc1cc(Cl)c(S(=O)(=O)N2CCN(Cc3ccc4c(c3)OCO4)CC2)cc1Cl	inactive
CCC(C)(C)n1nnnc1C(c1cccs1)N1CCN(c2nc3ccccc3s2)CC1 (stereo not given)	0.156 (active)
COc1ccc(C(C)=O)cc1COc1ccc(Cl)c(C)c1	0.158 (active)
Cc1nc2ccccc2cc1OCc1ccc(F)cc1	inactive
Oc1ccc(/C=N/Nc2nc(-c3ccccc3F)nc3ccccc23)c(O)c1	0.143 (active)
O=C(CC1NCCc2ccccc21)Nc1cccc(Cl)c1 (stereo not given)	inactive
Cc1nc(N2CCN(c3ccccn3)CC2)c2c(C)c(C(=O)Nc3ccc(F)c(Cl)c3)sc2n1	inactive
Cc1cccc2cc(CN(Cc3nnnn3Cc3ccccc3)C3CCCC3)c(=O)[nH]c12	0.139 (active)
CC(C(=O)NCC1CCCCC1)N(C)Cc1cccc(Cl)c1 (stereo not given)	inactive
CC(=O)Nc1cccc(OCC(=O)/C=C2\N(C)c3ccccc3C2(C)C)c1	inactive
c1ccc(C(c2ccccc2)N2CCN(Cc3nnnn3C3CCCCC3)CC2)cc1	0.129 (active)
COC(=O)c1ccc(COC(=O)C2CCN(S(=O)(=O)c3c(Cl)cccc3Cl)CC2)o1	inactive

Compound	thallium flux ratio (lower = more inhibition)
CCCc1cc(C(=O)N2CCCC(CO)(CCCc3ccccc3)C2)n(C)n1 (stereo not given)	0.152 (active)
O=C(NCCc1c[nH]c2ccccc12)c1cccc(Br)c1	0.159 (active)
C=CCSc1nsc(NC(=O)Nc2cccc(C(C)=O)c2)n1	inactive
O=C(NCCc1ccccc1)c1ccc2c(c1)N(Cc1ccccc1)CCS2	0.16 (active)
COC(=O)C1=C(C)N(C(C)c2ccccc2)C(=O)/C1=C\c1ccco1 (stereo not given)	0.158 (active)
CC(C)CCNC(=O)C(C)N(C(=O)Cn1nnc(-c2ccc(F)cc2)n1)C1CCCC1 (stereo not given)	inactive
c1ccc2c(NC3C4CC5CC(C4)CC3C5)nc(N3CCOCC3)nc2c1 (stereo not given)	0.151 (active)
COc1ccc(Cl)cc1NC(=O)C(C)N1CCc2ccccc21 (stereo not given)	inactive
O=C(Nc1ccccc1N1CCCC1)c1ccc2ccccc2c1	0.131 (active)
Clc1cccc(-c2nc(NCC3CCCO3)c3ccccc3n2)c1 (stereo not given)	0.129 (active)
Cc1nonc1C1CCCN1C(=O)c1cc(COc2cccc(C(F)(F)F)c2)on1 (stereo not given)	inactive
N#Cc1nc(Cc2cccc3ccccc23)oc1NCc1ccc2c(c1)OCO2	0.152 (active)
CCCCC(=O)Nc1ccccc1N1CCN(c2ccc(F)cc2)CC1	inactive
COc1cccc(CN(C)CC(O)COC(c2ccccc2)c2ccccc2C)c1 (stereo not given)	0.146 (active)
CCOc1ccc(C2c3[nH]c4ccccc4c3CCN2Cc2cccn2-c2ncccn2)cc1 (stereo not given)	inactive
O=C(N/N=C/c1sc(N2CCCCC2)nc1-c1cccs1)c1cccnc1	0.155 (active)
CSc1nccc(NC(=O)c2ccc(C(C)(C)C)cc2)n1	inactive
FC(F)(F)c1cccc(-c2cc3ccccc3nc2N2CCCC2)c1	0.127 (active)
O=C1c2ccccc2C2=Nc3ccccc3SC(c3ccccc3F)C12 (stereo not given)	0.125 (active)
CCc1ccc2nc3sc(C(=O)Nc4nnc(CC)s4)c(N)c3cc2c1	0.108 (active)
Cc1cccc(C)c1N1CCN(S(=O)(=O)N2CCCCC2)CC1	0.156 (active)
CC(=O)c1ccccc1OCc1ccc(C(=O)c2ccccc2)cc1	0.103 (active)
Cc1cc(C)c(S(=O)(=O)c2ccccc2)c(OC(=O)c2c(F)cccc2Cl)n1	inactive

Compound	thallium flux ratio (lower = more inhibition)
C=CCc1cc(S(=O)(=O)c2ccc(O)c(CC=C)c2)ccc1O	0.155 (active)
COC(=O)c1cc(NC2c3ccccc3C(=O)N2c2ccc(Cl)cn2)cc(C(=O)OC)c1 (stereo not given)	inactive
CC(=O)N1CCCc2cc(S(=O)(=O)N3CCCC(C(=O)N4CCN(c5cccc(Cl)c5)CC4)C3)ccc21 (stereo not given)	inactive
CC[n+]1cc(C)ccc1/C=C/c1ccc(N(C)C)cc1	0.106 (active)
COc1ccc([N+](=O)[O-])cc1-c1nc2ccccc2nc1-c1ccccc1	0.129 (active)
COc1cc(C(=O)Nc2oc(-c3ccccc3)c(-c3ccccc3)c2C#N)cc(OC)c1OC	inactive
Cc1cccc(-c2nc3ccc(C(=O)NCCN4CCN(C)CC4)cc3nc2-c2cccc(C)c2)c1	0.106 (active)
COc1ccccc1C(c1nnnn1C(C)(C)C)N1CCN(Cc2ccccc2)CC1 (stereo not given)	inactive
COc1cccc(CNc2nc(C(F)(F)F)nc3ccccc23)c1	0.111 (active)
C=CCN(C(=O)c1cc(C)cc(C)c1)C1(C(=O)Nc2ccccc2)CCN(C(C)C)CC1	inactive
Cc1c(C(=O)N2CCCc3ccccc32)sc2nc(-c3ccccc3)cn12	inactive
COc1ccc(CN(C)C(=O)c2cc(-c3ccc(C)cc3C)nc3ccccc23)c(OC)c1OC	0.111 (active)
C=CCN(N=Nc1cccc([N+](=O)[O-])c1)c1cccc([N+](=O)[O-])c1	inactive
CSCc1cc(N(C)C)nc(SCc2ccc(Cl)cc2Cl)n1	0.15 (active)
C=CCSc1nnc(N2C(=O)C(O)=C(C(=O)c3ccco3)C2c2ccc(F)cc2)s1 (stereo not given)	0.101 (active)
CC(NCc1cccs1)C(=O)Nc1cc(Cl)cc(Cl)c1 (stereo not given)	inactive
Cc1ccc(NC(=S)N2CCCC(c3ccccc3)=N2)cc1	inactive
CC(Oc1cccc(NC(=O)c2cccs2)c1)C(=O)c1ccccc1 (stereo not given)	inactive
CC(Sc1nc2ccccc2c(=O)n1Cc1ccco1)C(=O)c1ccccc1 (stereo not given)	inactive
CS/C(=C\C(=O)c1ccco1)Nc1ccccc1Cl	0.154 (active)
CCCOc1ccc2c3c(c(=O)oc2c1OCCC)CCC3	0.158 (active)
CC(C)c1ccccc1OCC(O)CN(CC(O)COc1cccc2ccccc12)C(C)C (stereo not given)	inactive
CCc1nc(SCC(=O)NNC(=O)c2ccc(C)cc2)c2ccccc2n1	inactive

Compound	thallium flux ratio (lower = more inhibition)
COc1ccc(CCNC(=O)c2ccccc2OCc2ccccc2)cc1	0.153 (active)
[O-][n+]1ccc(OCc2ccccc2)cc1	inactive
Cc1cccc2c1-c1sc(C(=O)NCCCN3CCc4ccccc4C3)cc1CO2	inactive
CCOc1ccccc1Oc1cn[nH]c1-c1ccc(OC)cc1O	inactive
CSc1nnc2c(n1)OC(c1ccsc1)N(C(C)=O)c1ccccc1-2 (stereo not given)	inactive
COc1ccc(CC(=O)Nc2nc(-c3ccc(F)c(F)c3)cs2)cc1OC	0.102 (active)
COc1cccc(NC(=S)N(CCc2c(C)[nH]c3ccccc23)Cc2ccco2)c1	0.153 (active)
CCc1cc(C(c2ccccc2OC)N2CCOCC2)c(NC(=O)c2ccccc2)s1 (stereo not given)	inactive
COc1cccc(C(=O)NCCSc2ccc(Br)cc2)c1	inactive
N#Cc1cccc(NC(=O)COC(=O)c2ccccc2C(=O)c2ccc(Cl)c([N+](=O)[O-])c2)c1	0.153 (active)
COc1cccc(/C=N/Nc2cc(C)nc(-c3ccccc3O)n2)c1O	0.109 (active)
Cc1nc(N2CCOCC2)c2c(C)c(C(=O)Nc3ccc(C(F)(F)F)cc3)sc2n1	0.152 (active)
O=C(c1cc(-c2ccc(O)cc2)on1)N1CCCc2ccccc21	inactive
CCCC(=O)Nc1ccc(Cl)c(NC(=O)c2ccc(Br)o2)c1	inactive
CSc1cccc(NC(=S)N(C(C)C)C(C)c2ccccn2)c1 (stereo not given)	inactive
CCn1ncc(Br)c1C(=O)Nc1cc(C)ccc1F	inactive
O=C(N/N=C/c1cccc(OCc2ccccc2)c1)c1ccc(Br)o1	inactive
O=C(Nn1c(SCc2ccc([N+](=O)[O-])cc2)nc2ccccc2c1=O)c1ccc(F)cc1	0.136 (active)
O=C(CSc1nc(Nc2ccccc2)nc(N2CCOCC2)n1)Nc1cc(Cl)ccc1O	0.137 (active)
O=C(Nc1ccccc1)O/N=C1\CCCCC1c1ccc([N+](=O)[O-])cc1[N+](=O)[O-] (stereo not given)	inactive
CCN(CC)CCN(C(=O)c1cc(Cl)sc1Cl)c1nc2cc3c(cc2s1)OCO3	0.143 (active)
CCCCCCCCCCCCN1C(=O)CSC1c1cccnc1 (stereo not given)	0.148 (active)
Cc1cc(OCCCCOc2ccc(C#N)cc2)ccc1[N+](=O)[O-]	inactive

Compound	thallium flux ratio (lower = more inhibition)
CC(C)c1cc(C(=O)N/N=C/c2ccoc2)c(O)c(C(C)C)c1	0.147 (active)
O=C(Nc1cccc(Cl)c1)Nc1ccccc1NS(=O)(=O)c1cccs1	0.131 (active)
COc1cc(/C=C(\C#N)c2nc3ccccc3[nH]2)ccc1O	0.0933 (active)
Cc1ccc(S(=O)(=O)NCc2cn3ccsc3n2)c(C)c1	inactive
CCCCCCCCCCOC(=O)Cn1c(COc2cccc(OC)c2)[n+](C)c2ccccc21	inactive
COc1ccc(C2Nc3ccccc3C(=O)N2Cc2ccccc2)cc1Cn1nnc2ccccc21 (stereo not given)	0.144 (active)
COc1ccccc1NC(=O)CSc1nc2sc(C)c(C)c2c(=O)n1Cc1ccco1	inactive
COc1ccc(-c2nc(CCNC(=O)c3ccc(Br)o3)cs2)cc1	inactive
COc1ccccc1N1CCN(/N=C\C(Br)=C\c2ccccc2)CC1	inactive
Cc1cccc(N(Cc2ccccc2)C(=O)c2ccccc2F)c1	inactive
S=C(Nc1cccc(Br)c1)N1CCn2cccc2C1c1cccnc1 (stereo not given)	inactive
Cc1cccc(C(=O)Nc2ccccc2N2CCN(c3ccc(F)cc3)CC2)c1	0.151 (active)
CC(=O)N(C1=C(Cl)C(=O)c2ccccc2C1=O)c1ccc(C(=O)O)cc1	0.11 (active)
Cc1cc(NC(=O)Nc2ccc(Cl)cc2)n(-c2ccccc2)n1	inactive
Cc1cccc(NC(=O)c2sc3nc4c(c(-c5ccco5)c3c2N)CCC4)c1	inactive
Cc1cc(C)c(C#N)c(SCc2ccc3c(c2)OCO3)n1	0.115 (active)
O=C(Cn1cc(C(=O)c2cccs2)c2ccccc21)NCc1cccs1	inactive
O=C(CNCCC1=CCCCC1)Nc1ccccc1N1CCCCCC1	inactive
CN1CCc2ccccc2C1Cc1ccccc1NC(=O)c1sc2ccccc2c1Cl (stereo not given)	0.143 (active)
COc1ccc(S(=O)(=O)NCCCCOc2ccc(Cl)cc2)cc1	0.135 (active)
Cc1ccc(NC(=O)c2cc([N+](=O)[O-])ccc2Cl)c(O)c1	inactive
CN(CCC(=O)Nc1cc(S(=O)(=O)N(C)C)ccc1Cl)CC(=O)Nc1ccc(F)cc1	0.159 (active)
COc1ccc(Nc2ncnc3sc(-c4ccccc4)cc23)c(OC)c1	0.124 (active)
